Source: PubChem BioAssay AID1159506 (National Center for Advancing Translational Sciences (NCATS), 2015)
The full ranking holds about 59,000 sequences; the median of the read-out is about -0.00055, and the lowest 2% start at about -2. This excerpt belongs to a sample that is enriched for the lowest values.

Test: Identification of proteins required for the processing of the EWS-FLI1 nascent transcript;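 further: robust z of luciferase light less the median z of siRNAs with the same seed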
Settings: TC32 Ewing sarcoma NR0B1-luc vs CMV-luc (EWS-FLI1 target promoter against control promoter), 48 h; screened at 20 nM (by protocol)
Procedure, shortened: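 Parallel TC32-NR0B1-luc and TC32-CMV-luc reverse transfections with 20 nM siRNA in RPMI-1640/10% FBS, luciferase measured 48 h later. Seed-adjusted z-scores from normalized, z-score-MAD transformed data; AllStars negative and siGL4 controls on each plate.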

Sequence | seed-corrected z-score
AAAUUAAUCUUCUUCAUUC against COX17 | 0.109
UCACUUGAUAACAAUCUCC against ZCWPW2 | -0.645
AAGAUGUCUGUGGUCAUGG against PLCB2 | 1.04
UGAGGGUUUAGCAUCAAGC against PCGF1 | -1.47
UUCUCGAUGCGGUCCAUCC against RILPL1 | 1.36
UGUUGUAGAAGGUAAACCC against CLRN3 | -2.64
UCAAGCAUCGUGUUGAGCC against TGFBI | -0.445
AGACAUAACACCUUCUUCA against RPL10A | -2.86
UACAUCUCCAGGGUCAGCG against CALY | -0.514
UCCAAAUUUGAGUACAUCC against SNIP1 | 0.505
UUCUCAUCAAACUCUACAC against OLFML3 | 0.213
UGACAUAUGAGUUCGAUGG against ZCCHC17 | 0.589
UUGGUGGUCAUUAAGGUUG against PQLC3 | -0.378
UGUUGUAGGAAUAGCCUGG against PITX2 | -2.28
UACCCAUCAAAGCAAUCGC against LTBP1 | -0.403
UGUUGUAGCAGAAUGAGGA against ARC | -3.81
UAUUUCACCAUCUCCGAGC against MAGEF1 | -2.32
UGUUGUAGCACUUGGCUUU against IFITM5 | -3.59
AUCGCUGUAGCACUUGUGC against PKP3 | -0.54
AAAGGAGUCAGAUUCAUGC against GPATCH2L | 0.347
UAUCCAGUACGUGAGGCCC against LRP5L | -1.82
UUGUUGUAAAGCACGAUGU against CHRNB4 | -0.439
UAAUCUCCUUCUUUAGGUC against CNOT3 | 1.42

Sequence | seed-corrected z-score
AUGGUGAUCAUGGGACUGC against BEST1 | -3.4
AUAGUUCGGAUCACAAUGC against NPSR1 | 0.18
AGGCUGAUGACUCCUAUCC against SSTR3 | 0.317
UAUGUAACUGACAAUGACG against ADGRA3 | -0.447
AGUUUAUACAUUCUUUUCC against SPTLC1 | -0.145
UGUGGGAAAGCAGGUAUCU against ZNF815P | -1.11
UAGGAAUCCUCGUUUAGUG against YWHAH | 0.112
UUCUGAUCCUGGAUGUUGC against R3HDM1 | 0.205
UUCAUGUCGAUAACUGUGG against KCNJ15 | -0.324
AUAUCAACAAGCCCAAUUC against KCNB2 | -0.883
UGAGGUUAUACGUUCCCUG against KIAA1549 | -0.0625
UUCAUACUGAAGAUUUUCC against ZNF157 | -0.0023
UUUUCGUGAUGCUUGGUCC against NDEL1 | 1.78
UUAAGAUUGACCUUUCUCC against KIAA1755 | -0.0251
UUGUCUUUUACUUCCAUCC against CLEC7A | -1.06
AUGUGGAUCAGAAGUAUCA against OR2T10 | 0.476
AAAACAUACAUUGACUUGC against LINC01098 | -0.153
UAGAUAAUCUUGAACCUUC against UGP2 | 0.118
AACUGAUUAAAAUCAGAGG against PIGG | 0.269
UUAGCUUCAACGGUGUUAC against E2F8 | -1.58
AGCUAUAUUAUUCACAGCC against BTF3L4 | -0.0759
AAUCUUCCCAUUCUCGUCC against NAA10 | 0.136
UUGGAAGUCACAGUCAUCC against CST7 | -0.103

Sequence | seed-corrected z-score
UUUGAGUCCUCAUGGGUGG against GTF3C4 | 1.63
UUCUCUUCAACCCACUUGG against JAKMIP1 | -2.7
UUUUGAACCAGGGUAGUUC against GNA15 | 0.0907
UUCCUUCUUAGGUUUCUUC against LRRC59 | 0.83
ACUUGGAAAUCUCUUUUCG against FAM117A | 0.27
AAAUGGUCCAGCAAAUUCU against NPPA | 0.589
UGGGUGUUCAUGACCUGCC against LMF1 | -2.6
ACAUGAUCAACUGGUAGUC against TTBK1 | -4.16
AAAUGAUCUGGUUUCCUUC against OLFML1 | -0.829
UUACGAAUGACAUCCUUUG against CKAP5 | -2.84
AUAGGUGUCCUUCAGGUCC against MYL5 | -0.00285
AUUCUUACCACAACUAUCC against SRP14 | -0.807
AAUUUGACCUCAUCCAUUU against FAM47C | -0.798
UCUGUUUCCAUUGCGUUCU against FLJ41278 | -0.527
UUCAGCACAGAGAAAUUCG against SHISA2 | 1.31
UGUUUAGUAGCAGAUCUCC against PSMD6 | -2.83
UCUGUUGCUGCCUAAACUC against TMEM198B | 0.298
UCCAGGUUUAUAUAGGUUG against MT1X | -7.89
AUGGUGUCAAGAAUAAGGC against ROPN1L | 1.14
UCAGGAUCAAAAUCCAGUC against LTV1 | -2.94
UAAGGUUCUCCCUCACAGC against JAKMIP2 | -0.785
UUCCUAGAAACCCAGACUG against SPATA31E1 | -3.97
UUGCAAUUGAAUUCACAGC against SRI | -0.0706

Sequence | seed-corrected z-score
AAACCCUUCACAGUCUUGG against LOC388955 | 0.158
UUCAUGUUCAGAGUCAACG against SSRP1 | 1.02
UGUGCACUAAUGCGAAUCG against MYO5C | -0.13
AUCGCAAUAAUUUCAUCUG against NOL8 | -0.121
UCAAGUCCGACUUGGAGCG against FAM110A | -0.0203
UAAAGAUCAAUUCGCUUUG against GLRB | -0.775
AUCGUGCAAGGUGUUCUCC against BFSP2 | 0.341
UCUCGUAUGAUAUAAUCUC against HCN1 | 0.749
GGCUGGUCGUGAUCUUUCC against SPDYE2 | 0.846
AUAGGUGCAAGGCUUGUGC against C1orf56 | -2.01
AAUGAUGAAUCCACCUUCG against ARMC10P1 | -0.435
AAGAUAAUAAAAACGUAGG against SLC2A14 | 0.0262
AUAGUGCUCAUGAACAUGG against OR7G1 | 0.135
UUAGCUGCAAUUGCCUUCU against ZWINT | -2.63
AAUAUUGUAAGAAGAAGGG against NT5C3B | 0.882
UCUGUAACCUUGGUAAGGC against C10orf2 | 0.0621
UAUGUAUCUACCCAUCCGC against ATG3 | -1.27
UUCCUUAAUGGUGUAUUCG against RIN3 | 0.651
UCACCUUGAAGCUAUAACC against ERCC3 | 0.757
AGUGGGAUAAGGGCUCUGA against TMEM132A | -5.72
UUCGUGACUGUCAUCAUCC against CARD11 | 0.437
UUUGUCAGAAAACGCAUCC against GPR149 | -2.76
UUCAGACUUGUUUUCACCC against POU1F1 | -0.00706

Sequence | seed-corrected z-score
UGUCGUUCAAGGGUCUUCC against IFNE | -0.372
UAUUCUUACUGAUCGUUUG against FLI1 | -6.54
GAGCCGAACACCACUAUGG against SYNGR1 | -0.617
UACUCUCACAGCUUGCACC against KCTD18 | -0.258
UGUCUGUUUGUUGAAACUC against APOA5 | -0.451
UACGUUUCUGAAGAAGGUG against FAM231D | 1.63
UCUAAUUCCAUACUGAUUC against PRKCQ-AS1 | -0.219
UUACUGCUGAAUACAGACU against HRASLS | -2.09
UCGUUUACAAACAUGAGUC against MPDZ | 0.35
UACAGGUAGGAGUUGUCCU against PRKACG | 0.0436
UCCGUAUCCAGCUCGUCCU against NXNL1 | -1.17
AACAUCUCCAAUGAUAGGG against NR0B2 | -2.16
UUCUGACCAAGCAAACUCG against SF3B1 | -2.7
UGUAAAUUUGCACCGAUGG against RPTOR | -12.1
UGCUGCUUCCCUAAGAUCC against ATG4A | 0.243
UCUCUUAUGCAGCUUGUGG against SPTBN4 | 0.43
UGUAUAACCUGGCUCUCUG against FAM45BP | -0.888
UUCUGGAUUCUGGGCAUCG against IFI6 | -0.197
AUAAUCACACUGUCAACUG against ACAA2 | -0.323
UCAUUGAGAAUUCUCCGGG against NENF | 2.29
AUUUCCUUGAUUGUCAUCC against SERPINB7 | -2.22
AUGGGUCAGAGAGGCAAGG against EXOSC5 | -2.07
UGCUGUAUAAUAUCCUUGC against GALNT3 | 0.503

Sequence | seed-corrected z-score
UUCAUGACAAAGCUUGACC against PFN1P3 | -0.053
UCUUCGUCUGGGUCGUUUG against SIGLEC6 | -0.384
ACAGCUAUCACUGCAUGCC against OR14J1 | -3.81
UAUCGAACCAACCAGCAUC against MFSD4A | 1.1
UGAGUAGAUGAUCUUGUCG against GNA11 | 0.913
UUGGUAAACAUCUCCAGGC against TRIM63 | 1.24
AUAAGCAACACCAUUAUGG against BOLL | 1.08
UCAUUGAAGUGCUUAGUGG against RASGRF1 | -0.277
AUAUGUUCAAGGUGAUUCG against OR6K2 | -0.456
UUCAUGGUAGGAAAGGUCU against DXO | 1.33
UUCCAAGACAGAAAUGAGG against DNHD1 | 0.456
UUUUGUCCCGGAACAUGCG against BCR | -0.22
ACACCAGUGAUUACUGUGC against FLJ44635 | -0.245
GAAGGUGCAGAUCUGUUUG against SCX | -2.92
UUGUGAGCCGACAGGAUGC against PYCR2 | -0.604
UCACAAUUUAGUGUAAUAG against ETFBKMT | 0.195
UCUUGUCCAAGACUCCUUC against SMTN | -0.516
UGAUGAUCUACACUGAUUC against FAM91A1 | -2.35
